Results taken from PubChem BioAssay (EPA / NIEHS).
Records with an inconclusive call do not appear. Calls of active or inactive are those of the source. How the source made its calls, unless noted: active means hit-call score of the fitted dose curve at least 0.9, where 1 is the maximum; inactive means score below 0.9.

Columns and labels:
DIO1 (gene 1733) = assay: CCTE_GLTED_hDIO1: CCTE's human Deiodinase 1 (DIO1) Inhibition Assay, Great Lakes Toxicology and Ecology Division (GLTED) Lab (AID 2283987; active means hit-call score of the fitted dose curve at least 0.9, where 1 is the maximum;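 further: isolated human DIO1 enzyme in a cell-free setup rather than cells; enzyme activity read as free iodide liberated from substrate via Sandell-Kolthoff colorimetry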)
In short: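 Cell-free human DIO1 enzyme was incubated with test chemical for 3 h, and iodide released from substrate was measured by Sandell-Kolthoff absorbance. Loss of signal versus DMSO baseline indicated inhibition; plates were run in triplicate.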

[1] = molecular target: Nucleoli Translocation, AR (gene 367) (UniProt P10275); assay: UPITT_HCI_U2OS_AR_TIF2_Nucleoli_Antagonist: University of Pittsburgh U2OS Androgen Receptor-Transcriptional Intermediary Factor 2 (AR-TIF2) Antagonism High Content Imaging Assay for Nucleoli Translocation (AID 2283997; active means hit-call score of the fitted dose curve at least 0.9, where 1 is the maximum)
Sequence of Nucleoli Translocation, AR (gene 367) (P10275 whole entry, looked up, the tested form may be a part): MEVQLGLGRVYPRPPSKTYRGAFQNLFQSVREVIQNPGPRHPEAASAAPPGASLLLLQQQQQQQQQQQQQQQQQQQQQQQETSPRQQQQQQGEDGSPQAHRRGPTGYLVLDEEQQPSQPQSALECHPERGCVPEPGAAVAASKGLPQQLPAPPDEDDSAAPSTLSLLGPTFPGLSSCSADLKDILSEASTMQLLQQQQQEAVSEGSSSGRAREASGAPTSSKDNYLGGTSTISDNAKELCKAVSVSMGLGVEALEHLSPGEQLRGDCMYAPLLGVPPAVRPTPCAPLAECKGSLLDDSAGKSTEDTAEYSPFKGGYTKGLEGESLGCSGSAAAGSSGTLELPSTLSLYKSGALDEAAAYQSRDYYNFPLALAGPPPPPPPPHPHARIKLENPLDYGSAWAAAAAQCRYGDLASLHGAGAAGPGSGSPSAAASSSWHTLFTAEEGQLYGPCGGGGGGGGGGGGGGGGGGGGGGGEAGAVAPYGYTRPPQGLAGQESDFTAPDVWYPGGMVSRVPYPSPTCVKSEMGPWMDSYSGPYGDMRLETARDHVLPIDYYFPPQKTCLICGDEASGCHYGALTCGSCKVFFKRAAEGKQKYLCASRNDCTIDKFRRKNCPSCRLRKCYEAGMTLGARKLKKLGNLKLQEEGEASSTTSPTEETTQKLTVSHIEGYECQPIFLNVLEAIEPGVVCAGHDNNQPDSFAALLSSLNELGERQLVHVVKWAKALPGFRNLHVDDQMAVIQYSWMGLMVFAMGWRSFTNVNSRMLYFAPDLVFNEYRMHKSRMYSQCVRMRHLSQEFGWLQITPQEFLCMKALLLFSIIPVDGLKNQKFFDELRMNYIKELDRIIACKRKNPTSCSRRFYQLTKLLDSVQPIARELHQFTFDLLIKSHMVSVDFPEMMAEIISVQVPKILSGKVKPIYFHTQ
In short: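 Compounds are added at 20 uM final concentration in 0.2% DMSO to U2OS cells carrying AR-RFP and TIF2-GFP fusions. Nucleolar AR-RFP fluorescence is then quantified by automated imaging. Antagonism is fitted positively against DHT baseline.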

[2] = molecular target: Nucleoli Translocation, AR (gene 367) (UniProt P10275); assay: UPITT_HCI_U2OS_AR_TIF2_Nucleoli_Agonist: University of Pittsburgh U2OS Androgen Receptor-Transcriptional Intermediary Factor 2 (AR-TIF2) Agonism High Content Imaging Assay for Nucleoli Translocation (AID 2283998; active means hit-call score of the fitted dose curve at least 0.9, where 1 is the maximum)
In short: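 Cells express human AR fused to red fluorescent protein and TIF2 fused to GFP. Red fluorescence in the nucleolar region was quantified by high-content imaging and fitted as gain-of-signal against a DMSO baseline. Compounds were tested at 0.195 to 50 uM final (0.5% DMSO).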

[3] = molecular target: Ratio of Nucleoli Translocation and Cytoplasm, AR (gene 367) (UniProt P10275); assay: UPITT_HCI_U2OS_AR_TIF2_Nucleoli_Cytoplasm_Ratio_Antagonist: University of Pittsburgh U2OS Androgen Receptor-Transcriptional Intermediary Factor 2 (AR-TIF2) Antagonism High Content Imaging Assay for Ratio of Nucleoli Translocation and Cytoplasm (AID 2283999; active means hit-call score of the fitted dose curve at least 0.9, where 1 is the maximum;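 further: antagonists lower the DHT-driven ratio of nucleolar to cytoplasmic red signal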)
Sequence of Ratio of Nucleoli Translocation and Cytoplasm, AR (gene 367) (P10275 whole entry, looked up): as the sequence (P10275 whole entry, looked up, the tested form may be a part) above
In short: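 This antagonist-mode endpoint tracks AR-RFP localisation, the nucleolus-to-cytoplasm intensity ratio, in TIF2-GFP-coexpressing U2OS cells. DMSO stays at or below 0.5%; testing spans 20 uM single-dose and 0.195–50 uM series, with DHT setting the activity baseline.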

[4] = CCTE_Harrill_HTTr_Viability_MCF7: CCTE's 6-hour Cell Viability Assessment for the High-Throughput Transcriptomics (HTTr) Platform, in MCF-7 cells cultured in DMEM + 10% fetal bovine serum, Harrill Lab (AID 2284010)
In short: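 Eight-point concentration series, six-hour exposure. Propidium iodide exclusion imaged to assess membrane integrity as a cytotoxicity readout; bidirectional fitting was done with DMSO as negative control and activity baseline.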

[5] = CCTE_Harrill_HTTr_Apoptosis_MCF7: CCTE's 6-hour Apoptosis Assessment for the High-Throughput Transcriptomics (HTTr) Platform, in MCF-7 cells cultured in DMEM + 10% fetal bovine serum, Harrill Lab (AID 2284011)
In short: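 MCF-7 cells in DMEM + 10% fetal bovine serum were exposed to chemicals for 6 hours over an eight-point dilution series. Caspase-3/7 activation was imaged by high content imaging with CellEvent Caspase 3/7 Green; bidirectional fitting used DMSO as baseline.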

[6] = CCTE_Harrill_HTTr_CellCount_MCF7: CCTE's Cell Proliferation Assessment for the High-Throughput Transcriptomics (HTTr) Platform, Harrill Lab (AID 2284012; active means hit-call score of the fitted dose curve at least 0.9, where 1 is the maximum;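 further: count of Hoechst-stained nuclei per well by high-content imaging in MCF-7 cells; cells exposed to compound for six hours; intended direction is loss of nuclei count meaning fewer cells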)
In short: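 For this full-screen endpoint, MCF-7 cultures received eight compound dilutions for six hours. Well nuclei counts from Hoechst imaging were analyzed relative to DMSO.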

[7] = molecular target: Ratio of Nucleoli Translocation and Cytoplasm, AR (gene 367) (UniProt P10275); assay: UPITT_HCI_U2OS_AR_TIF2_Nucleoli_Cytoplasm_Ratio_Agonist: University of Pittsburgh U2OS Androgen Receptor-Transcriptional Intermediary Factor 2 (AR-TIF2) Agonism High Content Imaging Assay for Ratio of Nucleoli Translocation and Cytoplasm (AID 2284000; active means hit-call score of the fitted dose curve at least 0.9, where 1 is the maximum;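 further: hits raise the red nucleolar to cytoplasm ratio above vehicle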)
In short: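 Human osteosarcoma U2OS line, AR-RFP plus TIF2-GFP; compounds 0.195–50 uM final, 0.5% DMSO. Readout: nucleolar/cytoplasmic RFP ratio by HCI, positive direction vs DMSO baseline.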

[8] = CCTE_Simmons_MITO_basal_resp_rate: CCTE's HepG2 Seahorse XF Respirometric Screening Assay at Basal Respiratory State, Simmons Lab (AID 2284001); settings: actives raise or lower the signal
In short: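 Basal-phase OCR of HepG2 cells on a Seahorse XF96, analysed by bidirectional fit relative to DMSO vehicle; chemicals at 7 concentrations, 125 nM–100 uM final; three biological replicates; fenpyroximate and 2,4-dinitrophenol positive controls.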

[9] = CCTE_Simmons_MITO_max_resp_rate: CCTE's HepG2 Seahorse XF Respirometric Screening Assay at Maximal Respiratory State [uncoupled], Simmons Lab (AID 2284002); settings: actives raise or lower the signal
In short: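 HepG2 oxygen consumption was read on a Seahorse XF96 after FCCP uncoupler injection, following test compound injection; 7 concentrations, 125 nM–100 uM final, three biological replicates. Bidirectional fitting against DMSO vehicle baseline.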

[10] = CCTE_Simmons_MITO_inhib_resp_rate: CCTE's HepG2 Seahorse XF Respirometric Screening Assay at Inhibited Respiratory State [full ETC block], Simmons Lab (AID 2284006); settings: actives raise or lower the signal
In short: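 Test chemicals at seven final concentrations (125 nM–100 uM) in three biological replicates, with DMSO as vehicle. HepG2 oxygen consumption was then tracked on a Seahorse XF96 for 72 min through FCCP and rotenone/antimycin A phases, with the inhibited-phase rate as the endpoint.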

[11] = CCTE_Simmons_MITO_viability: CellTiter-Glo Viability Assessment for CCTE's HepG2 Seahorse XF Respirometric Screening Assay [post-hoc], Simmons Lab (AID 2284007; active means hit-call score of the fitted dose curve at least 0.9, where 1 is the maximum;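 on AC50: cells exposed to chemical for 90 min before the ATP read; actives lower ATP signal relative to DMSO baseline meaning reduced viability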)
In short: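 Post-hoc viability check on the HepG2 respirometry plates: luciferase-based ATP signal measured once, after 90 min compound exposure spanning 125 nM–100 uM final. Activity was referenced to DMSO as baseline.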

[12] = CCTE_Shafer_MEA_acute_spike_number: CCTE's Neural Acute Assay for Total Number of Spikes, Shafer Lab (AID 2284008);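 on AC50: curve fitted for decrease in spike count so AC50 reflects inhibitors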
In short: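 Primary rat cortical neurons on 16-electrode MEA wells; on DIV 13 or 15, 40-min baseline then 40-min recording with compound (0.03-40 uM) at 37 C. Spikes detected at 8x rms noise; percent change versus baseline, DMSO as negative control.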

[13] = CCTE_Shafer_MEA_acute_firing_rate_mean: CCTE's Neural Acute Assay for Mean Firing Rate, Shafer Lab (AID 2284009);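 further: analyzed for loss of signal so actives lower firing rate relative to DMSO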
In short: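 Rat cortical neuron cultures matured to DIV 13 or 15, equilibrated 20 min at 37 C, then recorded 40 min for baseline. Compound (0.03-40 uM) added and a further 40 min recorded; percent change in mean firing rate calculated per well.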

[14] = CCTE_Shafer_MEA_acute_burst_number: CCTE's Neural Acute Assay for Single-Electrode Bursts, Shafer Lab (AID 2284013)
In short: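 Percent change in single-electrode burst number per well, from 40-min recordings taken before and after adding compound (0.03-40 uM) to primary rat cortical neurons on MEA plates at DIV 13 or 15, 37 C.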

[15] = CCTE_Shafer_MEA_acute_burst_duration_mean: CCTE's Neural Acute Assay for Mean Burst Duration, Shafer Lab (AID 2284014);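 further: hits are decreases in mean burst duration relative to DMSO controls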
In short: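 Rat cortical cultures, DIV 13/15; 40 min baseline, then 40 min with compound (0.03-40 uM), 37 C. Spikes: 300-5000 Hz band-pass, 8x rms threshold. Read-out: % change in mean single-electrode burst duration, DMSO-referenced, loss direction.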

[16] = CCTE_Shafer_MEA_acute_per_burst_spike_number_mean: CCTE's Neural Acute Assay for Average Number of Spikes Per Burst, Shafer Lab (AID 2284015);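 further: hits are decreases in mean spikes per burst versus baseline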
In short: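 Rat primary cortical neurons on 48-well MEAs (DIV 13 or 15) were treated with 0.03-40 uM compound at 37 C. Mean spikes per burst over 40 min were recorded before and after exposure and expressed as percent change from baseline, relative to DMSO.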

[17] = CCTE_Shafer_MEA_acute_interburst_interval_mean: CCTE's Neural Acute Assay for Mean Interburst Interval, Shafer Lab (AID 2284016);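 further: percent change of mean interburst interval versus each well's own pre-dose baseline; curves fitted for decrease in interburst interval relative to DMSO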
In short: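 Rat primary cortical neurons on 48-well MEAs at DIV 13 or 15 were exposed acutely to 0.03-40 uM. Spikes detected at 8x rms noise, 37 C. Mean interburst interval from 40 min recordings expressed as percent change from 40 min pre-treatment baseline.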

[18] = CCTE_Harrill_HTTr_Apoptosis_PRF_DMEM_6hr: (Pilot) CCTE's 6-hour Apoptosis Assessment for the High-Throughput Transcriptomics (HTTr) Platform, in MCF-7 cells cultured phenol red-free DMEM + 10% charcoal-stripped fetal bovine serum, Harrill Lab (AID 2283984)
In short: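 Caspase-3/7 activity (CellEvent Green) read by high-content imaging 6 h after dosing, eight concentrations. Cells: MCF-7, phenol red-free DMEM with 10% charcoal-stripped serum. Curves fit both directions against DMSO.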

[19] = CCTE_Harrill_HTTr_Apoptosis_PRF_DMEM_24hr: (Pilot) CCTE's 24-hour Apoptosis Assessment for the High-Throughput Transcriptomics (HTTr) Platform, in MCF-7 cells cultured in phenol red-free DMEM + 10% charcoal-stripped fetal bovine serum, Harrill Lab (AID 2283986)
In short: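 Eight concentrations tested for 24 h on MCF-7 grown in charcoal-stripped serum, phenol red-free DMEM. High content imaging of CellEvent Caspase 3/7 Green signal gives apoptosis read-out, fitted both ways relative to DMSO.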

Measured: AC50

O=Cc1ccccc1C=O
active: DIO1 (gene 1733) 49.3 µM
inactive: [1] | [2] | [3] | [4] | [5] | [6]

O=C1OC(c2ccc(O)cc2)(c2ccc(O)cc2)c2ccccc21
active: [1] 86.2 µM | [2] 78.7 µM | [7] 77 µM | [8] 32.6 µM | [11] 9.92 µM
inactive: [3] | [9] | [10] | [12] | [13] | [4] | [5] | [6] | [14] | [15] | [16] | [17]

Cc1ccc(C(C)(C)C)c(O)c1
inactive: [9] | [10] | [11] | [13] | [4] | [5] | [6] | [14] | [15] | [16] | [17]
active: [8] 44.6 µM | [12] 10.3 µM

O=C(NS(=O)(=O)/C=C/c1cccs1)c1ccc(F)cc1Br
inactive: [1] | [7] | [4] | [5]

CCOCCOCCO
inactive: [1] | [2] | [3] | [7] | [4] | [5] | [6]

Cc1c(C)c2c(c(C)c1O)CCC(C)(COc1ccc(CC3SC(=O)NC3=O)cc1)O2 (centres undefined)
inactive: [18] | [19] | [2] | [3] | [7] | [10] | [4] | [5] | [14] | [15] | [16] | [17]
active: DIO1 (gene 1733) 85.9 µM | [8] 3.22 µM | [9] 7.83 µM | [11] 8.43 µM | [12] 3.97 µM | [13] 3.97 µM

Nc1nc(=S)c2[nH]cnc2[nH]1
active: [16] 20 µM
inactive: [1] | [2] | [7] | [12] | [13] | [4] | [5] | [6] | [14] | [15] | [17]

O=C1CCCCC1
inactive: [1] | [2] | [7] | [4] | [5] | [6]

S=c1[nH]c2ccccc2s1
inactive: [4] | [5] | [6]
active: DIO1 (gene 1733) 23.4 µM

COC(=O)[C@H]1[C@H]2C[C@@H]3c4[nH]c5cc(OC)ccc5c4CCN3C[C@H]2C[C@@H](OC(=O)c2cc(OC)c(OC)c(OC)c2)[C@@H]1OC
inactive: [18] | [4] | [5] | [6] | [15]
active: [19] 58.3 µM | [12] 1.03 µM | [13] 1.04 µM | [14] 0.82 µM | [16] 0.582 µM | [17] 4.18 µM

C#CC(O)C(CC)CCCC (centres undefined)
inactive: [2] | [7] | [4] | [5] | [6]
active: [1] 22.5 µM | [3] 14.8 µM

CC(C)(O)c1ccc(CNC(=O)c2cccnc2Oc2ccc(F)cc2)cc1
active: [9] 18.6 µM
inactive: [8] | [10] | [11] | [4] | [5]

CCCCCCCCCCCCCCOS(=O)(=O)O
active: DIO1 (gene 1733) 85.7 µM
inactive: [4] | [5]

CC(=O)O[C@]1(C(C)=O)CC[C@H]2[C@@H]3C=C(Cl)C4=CC(=O)[C@@H]5C[C@@H]5[C@]4(C)[C@H]3CC[C@@]21C
active: [8] 29 µM | [9] 28.1 µM | [11] 23 µM
inactive: [18] | [19] | [10] | [4] | [5] | [6]
